Source: PubChem (National Center for Advancing Translational Sciences (NCATS))
ELG1 genotoxic: qHTS screen for small molecules that induce genotoxicity in human embryonic kidney (HEK293T) cells expressing luciferase-tagged ELG1; HEK293T ELG1-luciferase reporter, luminescence, 16 h; Potency, µM (titrated, usually from 46 µM), for the others: at the top dose activity change, positive = activation, hits mostly activators; actives 1.3% (n = 330,000); note: % of control where 0% means no effect; nearly all actives have a fitted effect of over 60% in size
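Luminescence read-out: rising ELG1-luciferase signal, reflecting elevated ELG1 protein under genetic stress, flags genotoxic compounds. Cells were treated for 16 hr at 37 °C before ONE-Glo detection.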
Luc counter: Counterscreen for Luciferase (Kinase-Glo TM) Inhibition; Luciferin 4-monooxygenase (Photuris pensylvanica), Q27757; Kinase-Glo luciferase, ATP luminescence, 8 min; Potency, µM (highest dose often 38.3 µM), inactives show at the top dose activity change, negative = inhibition, most hits filed as inhibitors; actives 0.28% (n = 200,000); note: % is set by controls: 0 for no effect and ±100 for the full control effect; nearly all actives have a fitted effect of over 60% in size
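Recombinant Kinase-Glo luciferase, 10 uM ATP (linear range), luciferin; imidazole pH 7.2 / KCl / MgCl2 / Tween / BSA buffer; 8 min RT; luminescence.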
SMN2 splice enh: qHTS Assay for Enhancers of SMN2 Splice Variant Expression. HEK293 SMN2-luciferase splicing reporter, luminescence, 30-36 h. actives 2.8% (n = 210,000). Potency, µM (series often up to 46.1 µM), for inactives: top-dose activity change, positive = activation, actives largely listed as activators. AID 1458, 2008; note: % of control where 0% means no effect; nearly all actives have a fitted effect of over 55% in size
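HEK293 cells carry an SMN2 minigene-luciferase reporter in which exon 7 inclusion puts luciferase in frame. Cells were seeded at 2000 cells/well, attached for 10-12 hours, then exposed to compounds for 30-36 hours at 37C before ONE-Glo luminescence.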
Rab9 prom act: qHTS Assay for Rab9 Promoter Activators; Huh7 Rab9 promoter-luciferase reporter, luminescence, 24 h; Potency, µM (doses to about 9.22 µM), inactives show at the top dose activation, negative = inhibition, usual class: activators; actives 2.8% (n = 320,000); note: % of control where 0% means no effect; nearly all actives have a fitted effect of over 60% in size
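Huh7 cells stably carrying Rab9 promoter–luciferase reporter, plated 1500 cells/well, compound added after 2 h and incubated 24 h at 37 °C; luciferase luminescence then read after 10 min with detection reagent.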
FLuc modulator: qHTS profiling assay for firefly luciferase inhibitor/activator using purifed enzyme and Km concentrations of substrates (counterscreen for miR-21 project); AID 588342, 2011; purified FLuc, Km substrates, luminescence inhibition; Potency, µM (highest dose often 57.5 µM), for the others: at the top dose activity change, negative = inhibition, actives largely listed as inhibitors; actives 6.9% (n = 360,000);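 note: plate controls were vehicle for no effect and reference inhibitor for full effect; nearly all actives have a fitted effect of over 55% in size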
Target sequence (P08659 whole entry, looked up): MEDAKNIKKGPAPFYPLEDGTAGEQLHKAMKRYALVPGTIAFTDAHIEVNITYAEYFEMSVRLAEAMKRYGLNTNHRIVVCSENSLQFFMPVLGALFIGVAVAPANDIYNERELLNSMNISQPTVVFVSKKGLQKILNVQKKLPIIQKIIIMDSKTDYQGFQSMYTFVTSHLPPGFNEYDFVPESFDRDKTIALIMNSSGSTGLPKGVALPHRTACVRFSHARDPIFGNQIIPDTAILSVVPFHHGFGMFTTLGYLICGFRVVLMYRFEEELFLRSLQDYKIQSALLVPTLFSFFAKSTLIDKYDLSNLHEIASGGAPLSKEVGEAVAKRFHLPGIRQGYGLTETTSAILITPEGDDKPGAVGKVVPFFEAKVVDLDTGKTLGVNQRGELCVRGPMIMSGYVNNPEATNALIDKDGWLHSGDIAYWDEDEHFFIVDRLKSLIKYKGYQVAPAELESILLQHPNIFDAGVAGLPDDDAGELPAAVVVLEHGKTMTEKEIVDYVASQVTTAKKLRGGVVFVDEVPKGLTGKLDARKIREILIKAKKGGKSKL
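Purified P. pyralis luciferase (10nM final) with 10uM D-luciferin and 10uM ATP (Km levels) in 50mM Tris acetate pH 7.5, 10mM Mg acetate, 0.01% Tween-20, 0.05% BSA; qHTS 6-point titration, ~60 µM downward; luminescence read.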
NPC1 promoter act: qHTS Assay for NPC1 Promoter Activators | Huh7 NPC1 promoter luciferase reporter, 24 h | actives 2.4% (n = 320,000) | Potency, µM (top dose mostly 9.22 µM), for inactives: top-dose activation, usual class: activators | AID 485313, 2010; note: % of control where 0% means no effect; nearly all actives have a fitted effect of over 60% in size
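Readout is luciferase luminescence, reflecting NPC1 promoter activation in stably transfected Huh7 cells after 24 h compound exposure at 37 °C in reduced-serum medium with 10% FBS.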
* hit, by the source's call; u = inconclusive; x = no result shown; [ ] = another dose, or the depositor's remark. Most compounds without a hit are left out; they make up all but 7.4% or so of the library. Calls come from the whole dose curve; as a rule, active = well fitted curve in the direction sought with a large enough effect; inconclusive = small, poorly fitted or top-dose-only effect, or another doubt; inactive = no such curve, though single readings can be large; an effect the other way counts as inactive or inconclusive. Potency is the fitted concentration of half-maximal effect.

SMILES | ELG1 genotoxic | Luc counter | SMN2 splice enh | Rab9 prom act | FLuc modulator | NPC1 promoter act
O=S(=O)(c1ccc(Cl)cc1)c1nnn2c1nc(N1CCCCC1)c1sccc12 | x | x | x | x | -6% | x
COCCNc1nc(C)cc(-c2cc(-c3ccc(Cl)cc3)on2)n1 | 0% | x | x | 0% | 15µM* | 10%
CC(=O)N[C@H](Cc1c[nH]c2ccccc12)C(=O)O | x | -3%[7.66 µM] | -12%[9.22 µM] | x | x | x
O=C(NCCc1ccccc1)C(=O)Nc1cccc(Br)c1 | x | x | -2% | x | 0% | x
OC[C@@H]1[C@@H](c2ccc(F)cc2)C(c2ccc(F)cc2)=NN1c1ccccc1 | x | 5%[39.9 µM] | x | x | x | x
Cc1ccc(NC(=O)Nc2ccccc2C(=O)NCc2ccccc2)cc1 | u | -4% | 2% | 21% | 4.8µM* | 21%
COC(CNC(=O)c1coc2nc3ccccc3nc12)OC | 1% | x | x | 0% | 11µM* | 2%
CCOC(=O)c1c(C)c(-c2ccccc2)n(CC(=O)Nc2cc(OC)cc(OC)c2)c1C | x | x | -39% | x | -13% | x
NC(=O)c1cnn(-c2ccc3ccccc3c2)c1N | u | -1% | 18µM* | 4µM* | u | 27%
COc1ccccc1CNC(=O)CN1c2cccc3cccc(c23)S1(=O)=O | -1% | x | x | -7% | 24µM* | 1%
CCCC(=O)Nc1ccc(NC(=O)c2ccccc2)nc1 | u | x | x | 0.28µM* | 4.8µM* | 0.32µM*
Cc1cc(C)nc(Nc2n[nH]c(-c3ccccc3Cl)n2)n1 | u | -7% | 14µM* | u | 6.7µM* | u
Cc1ccccc1-c1noc(-c2cc(C(C)C)[nH]n2)n1 | x | x | x | x | 11µM* | x
Cc1cccc(-c2noc(-c3ccccc3OCC(=O)Nc3ccccc3[N+](=O)[O-])n2)c1 | x | x | x | x | -10% | x
CCN(CC)c1ccc(-n2cc3c(=O)n(C)c(=O)n(C)c3c2)cc1 | -2% | 7% | 11% | 2% | u | -5%
COc1ccc(OC)c(NC(=O)c2csc(Cl)c2OC)c1 | 3% | x | x | -2% | 15µM* | 2%
Cc1ccc(Cn2cc(C(=O)c3ccc4c(c3)OCO4)c(=O)c3cc(C)ccc32)cc1 | x | x | -5% | x | -1% | x
CCN1CCN(c2nnc(-n3cccc3C(=O)Nc3cccc(OC)c3)s2)CC1 | x | x | x | x | -4% | x
CC(=O)c1ccc(-c2ccc(/C=C(/Sc3n[nH]c(C)n3)C(=O)O)o2)cc1 | 1% | x | x | 2% | 6µM* | -3%
C/C(=N/NC(=O)c1cccs1)c1cccc(N)c1 | u | -5% | x | u | 19µM* | u
COc1ccccc1NC(=S)NC(=O)CC(C)C | 1% | -1% | -6% | -1% | 15µM* | 7%
c1ccc(CSc2ccc(-c3cccs3)nn2)cc1 | u | 0% | 16µM* | 2.8µM* | 1.9µM* | 3.2µM*
CCn1cc([N+](=O)[O-])c(C(=O)Nc2ccc3c(c2)OCCO3)n1 | u | -14% | u | u | 19µM* | u
Cc1ccc2nc(-c3ccc(-c4ccccn4)s3)cn2c1 | 1.6µM* | x | x | 0.4µM* | 0.19µM* | 0.45µM*
CCCc1nc2ccccc2c(C(=O)OCC(=O)N2CCc3ccccc32)c1CC | -13% | -1% | -51% | -2% | u | -1%
COC(=O)c1cccc(NC(=O)C2COc3ccccc3O2)c1 (stereo not given) | 18µM* | 0% | 9% | u | 17µM* | u
Cc1ncc(CO)c(/C=N/NC(=S)Nc2ccc(C(C)C)cc2)c1O | -2% | x | x | 1% | 13µM* | -7%
